The supplement of paper PMC10849652
Targets with a hit are over-represented here; the source holds about 8,800 in all. About 0.5% of all pairs of compound and target were hits.

Legend:
Assay in all cases: log2 fold change, soluble protein after heating vs DMSO (PISA); higher = thermal stabilisation; K562 lysate, 10 uM; active = over 0.2 and 3.5 SD of the protein, either way, in both replicates (recomputed)
[1] = compound: C1=CC=C(C=C1)[C@H](COC2=CC3=C(C=C2)NC(=O)N3)NC(=O)C4=CC=CN(C4=O)CC5=CC(=C(C=C5)F)F
Summary of the method: (§1)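 Soluble protein was defined as the supernatant remaining after 21,000xg for 90 min, following pooling of heated aliquots and adjustment to 0.5% NP-40 at 4°C. Before that, crude K562 extract at 1 mg/mL protein in PBS pH 7.4 with 1 mM MgCl2 was treated with 10 μM compound for 30 min and heated for 3 min across 48°C-58°C. Quantification used TMTpro 16plex LC-MS/MS with channel sums equalised, and values are log-two fold changes in thermal stability relative to solvent controls from duplicates.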

[2] = compound: CC1=C(SC2=C1C(=N[C@H](C3=NN=C(N32)C)CC(=O)N)C4=CC=C(C=C4)Cl)C
Summary of the method: as §1

[3] = compound: CC1=C2C(=CC=C1)N=C(N(C2=O)C3=CC=CC=C3C)CN4C=NC5=C(N=CN=C54)N
Summary of the method: as §1

[4] = compound: Cc1sc2c(c1C)C(c1ccc(Cl)cc1)=N[C@@H](CC(=O)OC(C)(C)C)c1nnc(C)n1-2
Summary of the method: as §1

[5] = compound: c1ccc([C@@H]2C[C@H]2NC2CCNCC2)cc1
Summary of the method: as §1

Measured: log2 fold change

MLXIP (UniProt Q9HAP2)
inactive: [1] -0.063 | [2] 0.005 | [3] 0.018 | [4] 0.031 | [5] -0.025

LLGL1 (UniProt Q15334)
inactive: [1] 0.038 | [2] 0.052 | [3] 0.024 | [4] -0.056 | [5] 0.074

KLC1 isoform 10 (UniProt Q07866)
inactive: [1] -0.094 | [2] -0.063

MIPEP (UniProt Q99797)
inactive: [1] 0.015 | [2] -0.019 | [3] 0.052 | [4] 0.028 | [5] -0.008

LARS2 (UniProt Q15031)
inactive: [1] -0.07 | [2] -0.072 | [3] -0.019 | [4] 0.066 | [5] 0.064

LSM8 (UniProt O95777)
inactive: [1] -0.057 | [2] -0.012 | [3] 0.017 | [4] -0.004 | [5] -0.029

MED12 isoform 2 (UniProt Q93074)
inactive: [1] 0.013 | [2] -0.024 | [3] -0.019 | [4] 0.042 | [5] 0.031

MORF4L1 isoform 2 (UniProt Q9UBU8)
inactive: [1] 0.012 | [2] -0.03 | [3] -0.029 | [4] -0.041 | [5] -0.035

MMS22L (UniProt Q6ZRQ5)
inactive: [1] -0.062 | [2] -0.027 | [3] -0.038 | [4] 0.07 | [5] 0.11

KLC4 isoform 3 (UniProt Q9NSK0)
inactive: [1] 0.011 | [2] 0.004 | [3] -0.003 | [4] 0.01 | [5] 0.014

MPI (UniProt P34949)
inactive: [1] 0.023 | [2] -0.014 | [3] 0.033 | [4] -0.023 | [5] 0.083

LRRC40 (UniProt Q9H9A6)
inactive: [1] 0.001 | [2] 0.003 | [3] 0.003 | [4] 0.012 | [5] 0.034

MAST4 (UniProt O15021)
Sequence of UniProt O15021 (O15021 whole entry, looked up): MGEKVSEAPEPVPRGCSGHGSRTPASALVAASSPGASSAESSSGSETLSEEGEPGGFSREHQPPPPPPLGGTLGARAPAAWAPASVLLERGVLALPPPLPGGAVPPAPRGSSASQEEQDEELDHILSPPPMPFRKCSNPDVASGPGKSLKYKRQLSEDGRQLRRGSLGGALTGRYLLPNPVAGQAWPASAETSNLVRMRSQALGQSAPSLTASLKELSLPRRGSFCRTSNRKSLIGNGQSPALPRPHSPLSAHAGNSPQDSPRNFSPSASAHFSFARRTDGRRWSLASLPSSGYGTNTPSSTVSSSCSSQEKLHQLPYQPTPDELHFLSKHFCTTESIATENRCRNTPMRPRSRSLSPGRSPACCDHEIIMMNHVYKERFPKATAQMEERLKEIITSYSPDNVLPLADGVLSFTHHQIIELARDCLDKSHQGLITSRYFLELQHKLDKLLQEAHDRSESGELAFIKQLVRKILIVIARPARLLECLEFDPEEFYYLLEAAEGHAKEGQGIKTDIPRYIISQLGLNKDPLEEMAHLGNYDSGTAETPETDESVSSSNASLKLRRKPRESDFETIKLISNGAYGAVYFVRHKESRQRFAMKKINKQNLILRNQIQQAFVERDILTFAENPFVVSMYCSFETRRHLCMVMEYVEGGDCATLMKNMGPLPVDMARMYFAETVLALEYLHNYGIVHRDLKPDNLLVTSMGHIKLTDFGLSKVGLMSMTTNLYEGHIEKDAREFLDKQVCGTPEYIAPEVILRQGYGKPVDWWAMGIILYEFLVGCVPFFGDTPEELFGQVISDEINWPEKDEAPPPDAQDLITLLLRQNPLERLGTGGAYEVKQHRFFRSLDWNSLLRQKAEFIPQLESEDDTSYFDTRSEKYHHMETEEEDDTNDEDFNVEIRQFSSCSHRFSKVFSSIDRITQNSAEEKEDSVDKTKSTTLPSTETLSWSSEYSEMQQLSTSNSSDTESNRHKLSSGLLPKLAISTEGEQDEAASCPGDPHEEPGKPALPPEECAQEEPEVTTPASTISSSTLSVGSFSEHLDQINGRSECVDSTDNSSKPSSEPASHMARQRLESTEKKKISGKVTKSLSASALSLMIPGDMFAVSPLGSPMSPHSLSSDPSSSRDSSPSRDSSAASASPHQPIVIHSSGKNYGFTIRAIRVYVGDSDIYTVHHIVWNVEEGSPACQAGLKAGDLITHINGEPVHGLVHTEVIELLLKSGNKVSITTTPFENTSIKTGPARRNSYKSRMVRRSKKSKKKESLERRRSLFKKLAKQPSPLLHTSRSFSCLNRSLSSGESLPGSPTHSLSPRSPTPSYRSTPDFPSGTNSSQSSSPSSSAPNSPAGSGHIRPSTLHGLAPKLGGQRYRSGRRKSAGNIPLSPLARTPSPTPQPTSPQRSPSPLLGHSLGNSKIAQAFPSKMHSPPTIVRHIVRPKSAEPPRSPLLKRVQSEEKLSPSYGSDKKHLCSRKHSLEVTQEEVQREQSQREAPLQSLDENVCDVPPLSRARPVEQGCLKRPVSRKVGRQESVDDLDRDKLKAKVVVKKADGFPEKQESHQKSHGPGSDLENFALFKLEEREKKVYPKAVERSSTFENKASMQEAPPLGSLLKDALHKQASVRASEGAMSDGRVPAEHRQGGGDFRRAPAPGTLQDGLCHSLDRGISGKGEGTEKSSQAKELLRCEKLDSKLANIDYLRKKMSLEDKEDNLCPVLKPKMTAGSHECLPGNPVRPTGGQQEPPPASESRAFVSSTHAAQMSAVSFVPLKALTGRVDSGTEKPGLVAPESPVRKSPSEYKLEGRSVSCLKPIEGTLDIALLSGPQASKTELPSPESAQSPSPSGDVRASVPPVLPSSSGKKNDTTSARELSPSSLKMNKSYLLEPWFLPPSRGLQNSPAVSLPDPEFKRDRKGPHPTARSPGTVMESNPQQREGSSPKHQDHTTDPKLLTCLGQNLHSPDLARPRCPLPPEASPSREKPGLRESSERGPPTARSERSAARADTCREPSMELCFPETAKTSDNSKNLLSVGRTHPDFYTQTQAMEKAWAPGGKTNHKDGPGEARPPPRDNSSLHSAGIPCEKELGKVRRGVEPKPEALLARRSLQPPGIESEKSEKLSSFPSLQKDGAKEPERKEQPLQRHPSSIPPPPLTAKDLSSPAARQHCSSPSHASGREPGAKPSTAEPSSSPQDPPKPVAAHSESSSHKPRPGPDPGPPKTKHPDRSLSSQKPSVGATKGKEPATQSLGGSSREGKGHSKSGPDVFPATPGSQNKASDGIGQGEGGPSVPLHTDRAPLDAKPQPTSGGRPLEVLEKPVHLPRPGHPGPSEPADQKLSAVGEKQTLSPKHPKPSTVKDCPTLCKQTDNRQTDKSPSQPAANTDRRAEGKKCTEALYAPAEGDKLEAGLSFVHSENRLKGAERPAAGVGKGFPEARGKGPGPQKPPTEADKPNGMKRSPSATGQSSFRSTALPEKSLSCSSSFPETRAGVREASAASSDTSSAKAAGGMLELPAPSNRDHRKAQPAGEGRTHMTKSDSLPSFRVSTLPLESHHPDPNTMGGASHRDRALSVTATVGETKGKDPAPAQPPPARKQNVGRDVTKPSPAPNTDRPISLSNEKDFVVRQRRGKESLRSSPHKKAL
inactive: [1] 0.007 | [2] -0.019 | [3] -0.037 | [4] 0.023 | [5] 0

MRPL10 isoform 2 (UniProt Q7Z7H8)
inactive: [1] -0.053 | [2] 0.097 | [3] 0.023 | [4] -0.026 | [5] 0.016

LUC7L (UniProt Q9NQ29)
inactive: [1] 0.011 | [2] 0.013 | [3] 0.006 | [4] 0.003 | [5] 0.055

MCU (UniProt Q8NE86)
inactive: [1] 0.021 | [2] 0.028 | [3] -0.031 | [4] -0.023 | [5] 0.015

MBD2 (UniProt Q9UBB5)
inactive: [1] 0.042 | [2] 0.008 | [3] -0.028 | [4] 0.065 | [5] 0.027

MICB, A0A140T979
inactive: [1] 0.028 | [2] -0.012 | [3] -0.003 | [4] 0.026 | [5] 0.019

MICU2 (UniProt Q8IYU8)
inactive: [1] -0.132 | [2] -0.069 | [3] 0.049 | [4] -0.072 | [5] -0.002

LETM1 (UniProt O95202)
inactive: [1] 0.006 | [2] -0.017 | [3] 0.002 | [4] 0.042 | [5] -0.053

KIF2A isoform 4 (UniProt O00139)
inactive: [1] 0.006 | [2] -0.012 | [3] 0.015 | [4] 0.012 | [5] 0.04

KIF21A isoform 5 (UniProt Q7Z4S6)
Sequence of UniProt Q7Z4S6 (Q7Z4S6 whole entry, looked up): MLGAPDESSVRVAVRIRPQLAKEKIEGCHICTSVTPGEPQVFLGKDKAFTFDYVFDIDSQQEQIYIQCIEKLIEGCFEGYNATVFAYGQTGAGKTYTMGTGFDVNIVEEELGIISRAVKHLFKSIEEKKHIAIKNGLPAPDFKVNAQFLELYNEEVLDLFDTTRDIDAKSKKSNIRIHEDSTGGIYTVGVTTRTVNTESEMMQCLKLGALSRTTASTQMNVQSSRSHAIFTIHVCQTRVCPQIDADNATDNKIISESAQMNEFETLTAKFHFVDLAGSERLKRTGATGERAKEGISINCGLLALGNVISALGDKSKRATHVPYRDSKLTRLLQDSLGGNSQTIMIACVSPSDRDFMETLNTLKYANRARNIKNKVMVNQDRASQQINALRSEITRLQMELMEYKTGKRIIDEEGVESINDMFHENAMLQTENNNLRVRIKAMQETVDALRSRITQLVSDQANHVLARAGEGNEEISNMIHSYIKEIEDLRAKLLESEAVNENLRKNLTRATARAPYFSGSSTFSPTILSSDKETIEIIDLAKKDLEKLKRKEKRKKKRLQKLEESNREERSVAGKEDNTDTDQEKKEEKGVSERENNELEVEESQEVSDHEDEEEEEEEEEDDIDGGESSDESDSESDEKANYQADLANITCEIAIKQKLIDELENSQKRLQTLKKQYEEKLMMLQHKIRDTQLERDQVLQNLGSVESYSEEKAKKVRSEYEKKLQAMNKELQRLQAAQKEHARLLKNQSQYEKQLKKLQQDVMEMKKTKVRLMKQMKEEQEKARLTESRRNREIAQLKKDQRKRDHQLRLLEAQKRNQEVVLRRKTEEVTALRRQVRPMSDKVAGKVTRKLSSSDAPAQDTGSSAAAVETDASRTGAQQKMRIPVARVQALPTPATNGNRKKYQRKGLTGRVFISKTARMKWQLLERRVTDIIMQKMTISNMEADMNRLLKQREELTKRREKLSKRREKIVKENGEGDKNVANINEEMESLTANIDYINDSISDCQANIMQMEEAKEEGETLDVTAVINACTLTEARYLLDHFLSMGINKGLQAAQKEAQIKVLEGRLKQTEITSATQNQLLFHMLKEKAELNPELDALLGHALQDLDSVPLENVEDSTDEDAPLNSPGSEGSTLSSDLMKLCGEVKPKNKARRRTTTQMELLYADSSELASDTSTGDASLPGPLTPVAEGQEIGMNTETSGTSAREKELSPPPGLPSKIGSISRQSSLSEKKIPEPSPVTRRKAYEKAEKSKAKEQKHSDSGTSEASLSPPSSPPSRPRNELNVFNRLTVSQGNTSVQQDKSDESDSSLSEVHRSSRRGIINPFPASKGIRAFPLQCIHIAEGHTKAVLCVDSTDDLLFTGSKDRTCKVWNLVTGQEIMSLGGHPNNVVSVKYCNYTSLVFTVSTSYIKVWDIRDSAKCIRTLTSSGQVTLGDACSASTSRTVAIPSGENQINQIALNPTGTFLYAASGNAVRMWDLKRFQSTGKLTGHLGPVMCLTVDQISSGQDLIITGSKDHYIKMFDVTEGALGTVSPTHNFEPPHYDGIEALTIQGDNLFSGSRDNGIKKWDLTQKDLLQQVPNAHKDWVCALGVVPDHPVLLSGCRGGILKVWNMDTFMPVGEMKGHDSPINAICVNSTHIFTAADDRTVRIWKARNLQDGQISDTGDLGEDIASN
inactive: [1] -0.023 | [2] 0.024 | [3] -0.003 | [4] 0.009 | [5] 0.118

MMS19 isoform 8 (UniProt Q96T76)
inactive: [1] -0.024 | [2] 0.001 | [3] 0.032 | [4] -0.005 | [5] 0.018

KIF4A (UniProt O95239)
inactive: [1] -0.042 | [2] 0.012 | [3] 0.035 | [4] 0.06 | [5] 0.005

MAP4K5 (UniProt Q9Y4K4)
inactive: [1] 0.069 | [2] 0.063 | [3] -0.079 | [4] -0.022 | [5] -0.1

MAP2K3 isoform 3 (UniProt P46734)
inactive: [1] 0.035 | [2] -0.021 | [3] -0.024 | [4] 0.043 | [5] -0.006

MON2 isoform 5 (UniProt Q7Z3U7)
inactive: [1] -0.014 | [2] 0.006 | [3] 0.005 | [4] 0.009 | [5] -0.013

MAP11 (UniProt Q8WVR3)
inactive: [1] -0.103 | [2] 0 | [3] -0.006 | [4] 0.063 | [5] -0.03

MORC2 (UniProt Q9Y6X9)
inactive: [1] -0.068 | [2] 0.043 | [3] 0.049 | [4] -0.014 | [5] 0.018

MAP4K4 isoform 3 (UniProt O95819)
inactive: [1] 0.022 | [2] 0.029 | [3] 0.015 | [4] -0.021 | [5] 0.083

LDAH isoform 2 (UniProt Q9H6V9)
Sequence of UniProt Q9H6V9 (Q9H6V9 whole entry, looked up): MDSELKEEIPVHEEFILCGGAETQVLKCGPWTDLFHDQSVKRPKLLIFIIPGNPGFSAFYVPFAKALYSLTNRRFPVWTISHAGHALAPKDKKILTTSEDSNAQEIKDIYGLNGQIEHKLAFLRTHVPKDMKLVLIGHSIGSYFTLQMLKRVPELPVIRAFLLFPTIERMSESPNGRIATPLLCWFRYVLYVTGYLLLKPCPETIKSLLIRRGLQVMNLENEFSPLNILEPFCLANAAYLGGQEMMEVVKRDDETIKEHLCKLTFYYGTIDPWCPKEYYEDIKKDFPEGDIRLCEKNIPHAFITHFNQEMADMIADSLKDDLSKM
inactive: [1] -0.119 | [2] 0.018 | [3] 0.001 | [4] 0.075 | [5] -0.002

MARK1 (UniProt Q9P0L2)
inactive: [1] -0.034 | [2] 0.036 | [3] 0.019 | [4] -0.006 | [5] 0.116

MAPKAPK2 (UniProt P49137)
inactive: [1] 0.043 | [2] 0.008 | [3] -0.053 | [4] 0.004 | [5] -0.051

LIMK1 (UniProt P53667)
inactive: [1] 0.007 | [2] -0.015 | [3] -0.07 | [4] -0.024 | [5] 0.007

MGST1 (UniProt P10620)
inactive: [1] -0.08 | [2] 0.005 | [3] 0 | [4] -0.056 | [5] 0.022

MED16 (UniProt Q9Y2X0)
inactive: [1] 0.019 | [2] 0.022 | [3] 0.029 | [4] 0.001 | [5] 0.087

KIF14 (UniProt Q15058)
inactive: [1] 0.028 | [2] -0.148 | [3] 0.059 | [4] -0.012 | [5] 0.039

LTN1 isoform 3 (UniProt O94822)
inactive: [1] -0.059 | [2] 0 | [3] 0.027 | [4] -0.025 | [5] 0.04

MGST3 (UniProt O14880)
inactive: [1] 0.003 | [2] -0.033 | [3] -0.008 | [4] -0.072 | [5] 0.056

MAP4 (UniProt P27816)
inactive: [1] 0.027 | [2] 0.012 | [3] -0.012 | [4] -0.027 | [5] -0.043

MARK3 (UniProt P27448)
inactive: [1] 0.02 | [2] 0.069 | [3] 0.118 | [4] -0.06 | [5] 0.053

LYSMD3 (UniProt Q7Z3D4)
inactive: [1] 0.031 | [2] 0.063 | [3] 0.062 | [4] -0.096 | [5] -0.084

LBR (UniProt Q14739)
inactive: [1] -0.018 | [2] 0.045 | [3] 0.04 | [4] 0.007 | [5] 0.117

MAST2 (UniProt Q6P0Q8)
inactive: [1] -0.257 | [2] 0.027 | [3] 0.073 | [4] -0.074 | [5] -0.028

MAP2K5 (UniProt Q13163)
inactive: [1] -0.046 | [2] 0.155 | [3] -0.045 | [4] -0.407 | [5] -0.02

MOSPD2 (UniProt Q8NHP6)
Sequence of UniProt Q8NHP6 (Q8NHP6 whole entry, looked up): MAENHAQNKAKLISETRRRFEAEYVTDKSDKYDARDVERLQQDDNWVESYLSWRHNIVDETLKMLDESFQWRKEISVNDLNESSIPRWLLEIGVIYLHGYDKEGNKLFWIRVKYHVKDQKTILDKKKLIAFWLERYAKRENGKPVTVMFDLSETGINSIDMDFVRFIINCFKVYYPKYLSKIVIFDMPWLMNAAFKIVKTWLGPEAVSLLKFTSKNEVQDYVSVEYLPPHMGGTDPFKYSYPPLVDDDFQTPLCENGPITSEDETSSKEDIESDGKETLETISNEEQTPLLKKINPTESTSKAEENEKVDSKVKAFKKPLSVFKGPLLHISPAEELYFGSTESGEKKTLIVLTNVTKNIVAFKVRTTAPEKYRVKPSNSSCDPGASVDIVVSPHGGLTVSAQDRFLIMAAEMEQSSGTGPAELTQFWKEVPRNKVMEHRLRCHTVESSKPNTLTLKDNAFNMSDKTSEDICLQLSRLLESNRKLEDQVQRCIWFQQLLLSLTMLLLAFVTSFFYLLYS
inactive: [1] -0.024 | [2] 0.029 | [3] 0.047 | [4] -0.078 | [5] -0.013

LYN (UniProt P07948)
inactive: [1] -0.063 | [2] -0.103 | [3] -0.091 | [4] -0.032 | [5] 0.011

KRI1 (UniProt Q8N9T8)
inactive: [1] 0.053 | [2] 0.043 | [3] 0.027 | [4] -0.048 | [5] -0.039

LRWD1 (UniProt Q9UFC0)
inactive: [1] -0.027 | [2] 0.044 | [3] -0.012 | [4] 0.023 | [5] 0.039

KIFC3 isoform 6 (UniProt Q9BVG8)
inactive: [1] 0.023 | [2] 0.016 | [3] -0.178 | [4] -0.21
active: [5] -1.16

MAPK8 isoform 3 (UniProt P45983)
inactive: [1] -0.01 | [2] 0.03 | [3] 0.004 | [4] 0.071 | [5] -0.026

MED17 (UniProt Q9NVC6)
inactive: [1] 0.009 | [2] 0.021 | [3] 0.016 | [4] 0.021 | [5] 0.02

MOCS3 (UniProt O95396)
inactive: [1] -0.056 | [2] -0.019 | [3] 0.278 | [4] 0.025 | [5] -0.176
